Bioassay records deposited in PubChem BioAssay by National Center for Advancing Translational Sciences (NCATS).
Most compounds without a hit are left out; they make up all but 2.9% or so of the library.
Pol iota inh = qHTS for Inhibitors of Polymerase Iota. 390,000 tested, 1% active. Potency, µM (series often up to 115 µM), hits mostly inhibitors. Pol iota fluorescent replication assay, 10 min
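Fluorescent replication assay read twice, at 0 min and 10 min after adding 50 nM (final) substrate. Enzyme (10 nM) and compounds were first incubated 15 min at room temperature; enzyme-free buffer wells were negative controls.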
Pol kappa inh = qHTS for Inhibitors of Polymerase Kappa. purified Pol kappa, fluorescent DNA synthesis assay, 10 min. AID 588579, 2011. Potency, µM (highest dose often 107 µM), usual class: inhibitors. 400,000 tested, 0.53% active
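Inhibition of 10 nM Pol kappa is measured by a fluorescent read-out at 0 and 10 min following addition of 50 nM substrate (final), with a 15-min room-temperature compound preincubation.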
ALOX12 inh = Primary qHTS assay for inhibitors of human arachidonate 12S-lipoxygenase (ALOX12): Round 2; Polyunsaturated fatty acid lipoxygenase ALOX12 (Homo sapiens), P18054; purified 12hLO, xylenol orange hydroperoxide absorbance; Potency, µM (highest dose often 108 µM), most hits filed as inhibitors; 580,000 tested, 1.1% active; AID 1671190, 2021
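Hydroperoxide product was detected by ferrous iron/xylenol orange as the 573 to 405 nm absorbance ratio. Arachidonic acid at 40 uM (final) was turned over for 30 min at room temperature by 150 nM human 12hLO, pH 7.0 Hepes buffer, after 15 min compound preincubation.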
PI5P4Ka inh = qHTS for Inhibitors of phosphatidylinositol 5-phosphate 4-kinase (PI5P4K); max response, %; 330,000 tested, 1.2% active; Phosphatidylinositol 5-phosphate 4-kinase type-2 alpha (Homo sapiens), P48426; PI5P4Kalpha enzyme, ADP-Glo luminescence, 60 min; active compounds read low; active means max response of -50% or lower; inconclusive means between -30% and -50%; inactive means -30% or higher; further: value at the top dose of about 77 µM
Target sequence (P48426 whole entry, looked up): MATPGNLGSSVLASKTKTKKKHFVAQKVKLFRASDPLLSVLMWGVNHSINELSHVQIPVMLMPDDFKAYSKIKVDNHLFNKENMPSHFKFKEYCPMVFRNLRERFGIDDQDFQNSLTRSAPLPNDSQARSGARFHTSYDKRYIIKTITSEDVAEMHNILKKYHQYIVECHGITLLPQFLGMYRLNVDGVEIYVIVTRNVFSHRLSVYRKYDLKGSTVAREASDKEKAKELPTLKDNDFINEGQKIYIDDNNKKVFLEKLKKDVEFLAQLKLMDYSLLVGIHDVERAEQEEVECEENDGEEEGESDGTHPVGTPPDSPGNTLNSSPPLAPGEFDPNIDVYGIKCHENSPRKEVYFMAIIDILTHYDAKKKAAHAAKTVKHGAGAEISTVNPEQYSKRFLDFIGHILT
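Enzyme plus substrate dispensed, test compounds pinned in, then ATP (5 microM final) added. After 60 min at RT, ADP-Glo reagent 1 for 45 min and reagent 2 for 30 min preceded luminescence imaging.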
Pol eta inh = qHTS for Inhibitors of Polymerase Eta. Potency, µM (doses to about 114 µM), hits mostly inhibitors. DNA polymerase eta (Homo sapiens), Q9Y253. 390,000 tested, 1.2% active. recombinant Pol eta, fluorescent DNA replication assay
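Fluorescent replication assay: 50 nM final substrate added after a 15 min room-temperature compound preincubation with 10 nM enzyme. Signal taken at 0 min and again at 10 min.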
POLB inh = qHTS Assay for Inhibitors of DNA Polymerase Beta; P06746; Pol beta primer extension/strand displacement, fluorescence kinetic; Potency, µM (titrated, usually from 114 µM), actives largely listed as inhibitors; 340,000 tested, 1.3% active
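Pol beta (10 nM) was preincubated with compound for 15 min at room temperature. The reaction was then started with 50 nM substrate and read immediately and after a further 10 min at room temperature.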
Each line names hits and unclear results; the compound was inactive in the other large screens; ! = a repeat was not active. Unless noted, the call rests on the fitted dose curve; in most records, active means well fitted inhibition curve with a large enough effect; inconclusive means small, poorly fitted or top-dose-only effect, or another doubt; inactive means no such curve, though single readings can be large or run the other way.

Cc1ccc2oc(-c3cc(NC(=O)c4ncn[nH]4)ccc3O)nc2c1	PI5P4Ka inh inconclusive, Pol eta inh 45µM, POLB inh inconclusive
Cn1c(-c2ccccc2)cnc1NCc1ccccc1	ALOX12 inh inconclusive
CCOC(=O)C1=C(O)/C(=C\c2ccc(CNS(=O)(=O)c3ccc(Br)cc3)o2)N=C1C	Pol iota inh 15.8µM, Pol kappa inh 50.1µM, ALOX12 inh 44.7µM, PI5P4Ka inh -57.8, Pol eta inh 22.4µM
CCOC(=O)c1sc(NC(=O)CCCC(=O)O)c(C#N)c1C	ALOX12 inh 6.3µM (no result: Pol iota inh, Pol kappa inh, PI5P4Ka inh, Pol eta inh, POLB inh)
CC1CCCCC1NC(=S)Nc1ccc(SC(F)F)cc1 (centres undefined)	ALOX12 inh 31.6µM
CCN(CC)C(=S)SC/C(=N/Nc1ccc(Br)cc1)c1ccccc1	ALOX12 inh 7.94µM (no result: Pol iota inh, Pol kappa inh, PI5P4Ka inh, Pol eta inh, POLB inh)
COc1ccc(CNc2ncc(-c3ccc(Br)cc3)n2C)cc1OC	none
COC(=O)C1=C(O)/C(=C\c2ccc(CNC(=O)C(=O)Nc3ccc(C)cc3)o2)N=C1C	Pol iota inh inconclusive, ALOX12 inh inconclusive, Pol eta inh inconclusive, POLB inh inconclusive
COc1cc2[nH]c(-c3ccc(C)cc3)cc(=O)c2cc1OC	none
O=C(CN1CCCCCC1)NCC1Cn2cccc2C(=O)N1Cc1ccccc1 (centres undefined)	none (no result: Pol iota inh, Pol kappa inh, PI5P4Ka inh, Pol eta inh, POLB inh)
Clc1ccc2c(N/N=C/c3ccccc3Br)ccnc2c1	ALOX12 inh inconclusive, POLB inh 22µM
COc1cc(F)ccc1-c1nc(N2CCOCC2)cc2c1CN(c1ccccc1)C2=O	none (no result: Pol iota inh, Pol kappa inh, PI5P4Ka inh, Pol eta inh, POLB inh)
CC(C)(C)c1[nH]c2ccc(-c3ccccc3)cc2c1C=O	none (no result: Pol iota inh, Pol kappa inh, PI5P4Ka inh, Pol eta inh, POLB inh)
O=S(=O)(c1cc(Cl)ccc1Cl)N1CCN(c2nnnn2-c2ccccc2)CC1	none (no result: Pol iota inh, Pol kappa inh, PI5P4Ka inh, Pol eta inh, POLB inh)
COC(=O)C1=C(O)/C(=C\c2ccc(CNS(=O)(=O)c3ccccc3)o2)N=C1C	Pol iota inh inconclusive, Pol kappa inh 28.2µM, ALOX12 inh inconclusive, Pol eta inh inconclusive
COc1ccccc1N1CCN(CCCN2C(=O)C3CCCCN3C2=O)CC1 (centres undefined)	Pol iota inh inconclusive (no result: POLB inh)
Cn1c(=O)c(Oc2ccc(F)cc2F)cc2cnc(NC3CCOCC3)nc21	ALOX12 inh 17.2µM (no result: Pol iota inh, Pol kappa inh, PI5P4Ka inh, Pol eta inh, POLB inh)
O=[N+]([O-])c1ccc(/C=N/Nc2ccnc3cc(Cl)ccc23)o1	Pol iota inh inconclusive, ALOX12 inh inconclusive, PI5P4Ka inh inconclusive, Pol eta inh inconclusive, POLB inh inconclusive
COc1ccc(C(=O)N[C@H](C(=O)Nc2sccc2C(N)=O)C(C)C)cc1	none
Cc1cccc(-n2c(=O)c3c(cc(C)n3C)n(CC(=O)Nc3c(C)cccc3C)c2=O)c1	ALOX12 inh 71µM (no result: Pol iota inh, Pol kappa inh, PI5P4Ka inh, Pol eta inh, POLB inh)
O=c1c(-c2ccco2)nc2ccccc2n1C(c1ccccc1)c1nc2ccccc2[nH]1 (centres undefined)	ALOX12 inh 18µM (no result: Pol iota inh, Pol kappa inh, Pol eta inh, POLB inh)
N=c1c(S(=O)(=O)c2ccc(Br)cc2)cc2c(=O)n3ccccc3nc2n1Cc1ccco1	Pol iota inh inconclusive, Pol eta inh inconclusive
O=C(COC(=O)C1CC2C=CC1C2)NCc1ccc(F)cc1 (centres undefined)	none
O=C(O)C(Cc1c[nH]c2ccccc12)NCc1ccccc1F (centres undefined)	none (no result: Pol iota inh, Pol kappa inh, PI5P4Ka inh, Pol eta inh, POLB inh)
CCC(c1nc2ccccc2[nH]1)n1c(=O)c(-c2ccco2)nc2ccccc21 (centres undefined)	ALOX12 inh 25µM, PI5P4Ka inh inconclusive (no result: Pol iota inh, Pol kappa inh, Pol eta inh, POLB inh)
Brc1ccc(-c2nn3c(-c4ccccn4)nnc3s2)o1	Pol iota inh inconclusive, Pol kappa inh inconclusive, Pol eta inh 79µM, POLB inh 22µM (no result: PI5P4Ka inh)
COc1ccccc1-n1c(SCC(=O)Nc2ccc(C)cc2)nc(O)cc1=O	ALOX12 inh 0.316µM!
CC(=O)Nc1ccc(CN2CCn3c(nnc3C3CCNCC3)C2)cc1	ALOX12 inh 11.2µM (no result: Pol iota inh, Pol kappa inh, PI5P4Ka inh, Pol eta inh, POLB inh)
NC(=O)c1ccsc1NC(=O)COC(=O)c1ccc(Cl)cc1	none (no result: POLB inh)
Cc1cc(C)c(S(=O)(=O)NCCSCc2ccco2)c(C)c1	Pol iota inh 22µM, Pol kappa inh inconclusive, ALOX12 inh inconclusive, Pol eta inh 20µM (no result: POLB inh)
